Compounds without any hit were thinned out: in the full panel of roughly 79,000, 15% have a hit. Rule as the data show it: active = growth inhibition above about 70%; inactive = the rest.
Key:
[1] = NCI Yeast Anticancer Drug Screen. Data for the rad50 strain (AID 155);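 also: 0% = growth of vehicle-only cultures of the same strain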; conditions: S. cerevisiae rad50 strain growth inhibition; at 50.0 µM; active compounds read high
Procedure, shortened: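 Yeast carrying a defined DNA repair defect were exposed to test compounds, and growth was compared with vehicle-treated controls to give percent inhibition.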

[2] = NCI Yeast Anticancer Drug Screen. Data for the mec2-1 strain (AID 157); conditions: S. cerevisiae mec2-1 strain, at 50.0 µM, active compounds read high
Procedure, shortened: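 Growth inhibition is read against vehicle-treated controls after compound exposure of the mec2-1 yeast strain, which is defective in DNA damage repair or cell cycle control.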

[3] = NCI Yeast Anticancer Drug Screen. Data for the sgs1 mgt1 strain (AID 161);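 also: 0% = growth of cultures given vehicle only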; conditions: S. cerevisiae sgs1 mgt1 strain, at 50.0 µM, active compounds read high
Procedure, shortened: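 Percent growth inhibition was derived by comparing compound-exposed mutant yeast with vehicle-exposed cultures. The strain carries alterations in DNA damage repair.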

[4] = NCI Yeast Anticancer Drug Screen. Data for the cln2 rad14 strain (AID 165);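 also: 0% = growth equal to vehicle treated cultures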; conditions: S. cerevisiae cln2 rad14 strain, at 50.0 µM, active compounds read high
Procedure, shortened: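 Growth inhibition, relative to vehicle-treated controls, is the read-out. The test organism is a yeast strain with defined genetic alterations, cln2 rad14.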

[5] = NCI Yeast Anticancer Drug Screen. Data for the mlh1 rad18 strain (AID 175); conditions: S. cerevisiae mlh1 rad18 strain growth inhibition; at 50.0 µM; active compounds read high
Procedure, shortened: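 Cells of a genetically altered yeast strain, deficient in DNA damage repair, were treated with compound. Their growth was then compared with that of vehicle-treated cultures to give inhibition.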

[6] = NCI Yeast Anticancer Drug Screen. Data for the bub3 strain (AID 167); conditions: S. cerevisiae bub3 mutant strain, at 50.0 µM, active compounds read high
Procedure, shortened: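 Compounds were applied to a genetically altered yeast strain carrying a cell-cycle control defect. Growth inhibition was scored against vehicle-treated controls.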

Measured: growth inhibition

O=c1[nH]cnc2nc(N3CCN(c4ccccc4)CC3)sc12
inactive: [1] 18.8% | [2] 11.4% | [3] 19.8% | [4] -40.7% | [5] 23.4%

CCOP(=O)(OCC)/C(C#N)=C/c1ccc(N(C)C)cc1
inactive: [1] 16.3% | [2] -9.2% | [3] 12.4% | [4] 9.8% | [5] 5.8%

C/C(=N\NC(=O)c1ccncc1)c1cccc(F)c1
inactive: [1] -57% | [2] -20.9% | [3] -51.2% | [4] -48.7% | [5] -38%

COc1ccc(N(Cc2ccccc2)c2nn[nH]n2)cc1
inactive: [1] 13.9% | [2] -18.4% | [3] -3.3% | [4] 11.6% | [5] -19.8%

COC(=O)Cc1c(C(C)=O)[nH]c2ccccc12
inactive: [1] 19.5% | [2] 9.2% | [3] 4.35% | [4] 20.6% | [5] 13.1%

N#C/C(=C\c1ccc(Cl)cc1)C(=O)c1ccccc1
inactive: [1] 9.4% | [2] 12.8% | [3] 29.8% | [4] 20.9% | [5] 22.7%

Cc1ccc(S(=O)OCC23CC4CC(CC(C4)C2)C3)cc1 (stereo unspecified)
inactive: [1] 17.5% | [2] 1.6% | [3] -1.05% | [4] 17.5% | [5] -30.6%

C1CCC(C(CCCCC(C2CCCCC2)C2CCCCC2)C2CCCCC2)CC1
inactive: [1] 46.5% | [2] -3.8% | [3] 27.2% | [4] 16.1% | [5] -2.6%

COc1cc2c(cc1OC)C(C#N)(C(c1ccccc1)c1ccccc1)N(C(=O)c1ccccc1)C=C2 (stereo unspecified)
inactive: [1] 16.9% | [2] 3.45% | [3] 1.35% | [4] -1.15% | [5] 30.9%

CCCCN(C)CC(C)O (stereo unspecified)
inactive: [1] -10.7% | [2] -12.2% | [3] -13.8% | [4] -24.3% | [5] -22.2%

COc1cc(C2C3=C(COC3=O)OC(C)(C)Oc3cc4c(cc32)OCO4)cc(OC)c1O (stereo unspecified)
inactive: [1] 55.7% | [2] -3.6% | [3] -7.3% | [4] -28.7% | [5] 0%

O=C(O)c1ccc2c(c1)CC1(C2)Cc2ccccc2C1=O (stereo unspecified)
inactive: [1] -16.4% | [2] -4.9% | [3] -8.2% | [4] -14.2% | [5] -2.75%

CC(C)CCCC(C)[C@H]1CCC2[C@@H]3CCC4Cc5nc6c(nc5C[C@]4(C)C3CC[C@@]21C)CC1CC[C@@H]2C(C[C@@H](O)[C@@]3(C)C2C[C@@H]2OC4(CCC(C)CO4)C(C)[C@@H]23)[C@@]1(C)C6 (stereo partly specified)
inactive: [1] -19.6% | [2] 1.65% | [3] -21.8% | [4] -15% | [5] -8.65%

CC(C)CCCC(C)C1CCC2C3CCC(O)C(C)(CCCO)C3CCC12C (stereo unspecified)
inactive: [1] 2% | [2] -3.85% | [3] 11.9% | [4] 32.1% | [5] 13.7%

Cc1ccc(NC(=O)CC/C(CC(=O)C(C)(C)C)=N\Nc2ccc([N+](=O)[O-])cc2[N+](=O)[O-])cc1C
inactive: [1] 18.6% | [2] -3.55% | [3] -11.7% | [4] 4% | [5] -18.3%

O=C1CCCCC1CN1CCOCC1 (stereo unspecified)
inactive: [1] -37.5% | [2] -24.2% | [3] -5.3% | [4] -6.45% | [6] -22.1% | [5] -16.4%

O=C1C/C(=C\c2cccc([N+](=O)[O-])c2)C(=O)N1
inactive: [1] 9.7% | [2] 11.3% | [3] -5.4% | [4] -11.3% | [5] -3.2%

Cc1ccc2c(CC(=O)O)cc(=O)oc2c1
inactive: [1] 7.35% | [2] -6.35% | [3] -7.95% | [4] 0.9% | [5] -9.35%

O=c1cccc(O)[nH]1
inactive: [1] -14.8% | [2] -17.6% | [3] -15.1% | [4] -0.15% | [5] -8.85%

O=C(Nc1cc2cc([N+](=O)[O-])ccc2oc1=O)c1cccs1
inactive: [1] -12.2% | [2] -30.7% | [3] -6.8% | [4] 4.85% | [5] -15.6%

O=c1[nH]c(-c2ccccc2N=NN2CCCCC2)nc2ccccc12
inactive: [1] -4.05% | [2] -2.35% | [3] -2.6% | [4] -11.8% | [5] 1.8%

NC(=O)N/N=C1\CC2CC1C1CCCC21 (stereo unspecified)
inactive: [1] 8.05% | [2] 5.35% | [3] -1.75% | [4] -0.5% | [5] 15.3%

NC(CSS(=O)(=O)CC(N)C(=O)O)C(=O)O (stereo unspecified)
inactive: [1] -5.85% | [2] 3.45% | [3] 6.15% | [4] -20.7% | [5] -7.05%

— PubChem BioAssay (NCI)
